# Results from PubChem BioAssay (NCATS).
# The source made the active and inactive calls. Calls follow the shape of the full dose curve.
# Experiment: qHTS drug screen for cell cycle checkpoint inhibitors in PARPi-resistant BRCA-mutant ovarian cancer cell lines. (AID 1963452)
# Conditions: PEO1/OlaR viability, CellTiter-Glo luminescence, 96 h; for Z-AUC: stronger effect = lower value
# Source text: Women's Malignancies Branch, Center for Cancer Research (CCR),
# National Cancer Institute (NCI), National Institutes of Health (NIH), Bethesda, MD
# Poly (ADP-ribose) polymerase inhibitors (PARPis) have changed the treatment paradigm in breast cancer gene (BRCA) - mutant high-grade serous ovarian carcinoma (HGSC). However, most patients eventually develop resistance to PARPis, highlighting an unmet need for improved therapeutic strategies. Using high-throughput drug screens, we identified ataxia telangiectasia and rad3-related protein/checkpoint kinase 1 (CHK1) pathway inhibitors as cytotoxic and further validated the activity of the CHK1 inhibitor (CHK1i) prexasertib in PARPi-sensitive and -resistant BRCA-mutant HGSC cells and xenograft mouse models. CHK1i monotherapy induced DNA damage, apoptosis, and tumor size reduction. We then conducted a phase 2 study (NCT02203513) of prexasertib in patients with BRCA-mutant HGSC. The treatment was well tolerated but yielded an objective response rate of 6% (1 of 17; one partial response) in patients with previous PARPi treatment. […] BRCA reversion mutation in previously PARPi-treated BRCA-mutant patients was not associated with resistance to CHK1i.
# Among others, 1082 oncology drugs, both approved and investigational, were prioritized based on their status in clinical trial development. […] Drugs with average Z-AUC values less than -1.0 in all three cell lines were classified as "hits" resulting in 151 oncology drug hits. The screen also confirmed cross-resistance between olaparib and other PARPis (rucaparib, niraparib, and talazoparib) in PARPi-resistant PEO1/OlaR and PEO4.
# [1] G. L. Lin, K. M. Wilson, M. Ceribelli, B. Z. Stanton, P. J. Woo, S. Kreimer, E. Y. Qin, X. Zhang, J. Lennon, S. Nagaraja, P. J. Morris, M. Quezada, S. M. Gillespie, D. Y. Duveau, A. M. Michalowski, P. Shinn, R. Guha, M. Ferrer, C. Klumpp-Thomas, S. Michael, C. McKnight, P. Minhas, Z. Itkin, E. H. Raabe, L. Chen, R. Ghanem, A. C. Geraghty, L. Ni, K. I. Andreasson, N. A. Vitanza, K. E.Warren, C. J. Thomas, M. Monje, Therapeutic strategies for diffuse midline glioma from high-throughput combination drug screening. Sci. Transl. Med. 11, (2019).
# [2] T. M. Yamamoto, A. McMellen, Z. L. Watson, J. Aguilera, R. Ferguson, E. Nurmemmedov, T. Thakar, G. L. Moldovan, H. Kim, D. M. Cittelly, A. M. Joglar, E. P. Brennecke, H. Wilson, K. Behbakht, M. J. Sikora, B. G. Bitler, Activation of Wnt signaling promotes olaparib resistant ovarian cancer. Mol. Carcinog. 58, 1770 - 1782 (2019).
# PROTOCOL TABLE (as described by Inglese J, Shamu CE and Guy RK. 2007)
# SEQUENCE No. (e.g., 1, 2, 3, etc.); […] (e.g., Cells, Incubation, Reagent, etc.); VALUE; DESCRIPTION.
# 1; Compounds; 20nL; 1536-well white tissue culture-treated plates.
# 2; Cells; 5 uL; PEO1, PEO4, and PEO1/OlaR cells at 600 cells per well.
# 3; Incubation; 96 hr; 37C, 95% humidity, 5% CO2.
# 4; Reagent; 3 uL; CellTiter-Glo (Promega).
# 5; Incubation; 15 min; room temperature.
# 6; Detection; Luminescence, PHERAstar (BMG Labtech) plate reader.
# NOTES (numbers refer to Sequence numbers above)
# 1. MIPE 5.0 compounds were acoustically dispensed by Echo Acoustic Liquid Handler (Beckman Coulter Life Sciences). Each compound was plated at an 11-point concentration range with 1:3 dilution. Bortezomib, a proteasome inhibitor (final concentration, 20 uM), was used as a positive.
# 2. PEO1, PEO4, and PEO1/OlaR were trypsinized and dispensed in 5 uLof growth medium using a Multidrop Combi dispenser at a density of 600 cells per well to allow compounds to be present during the exponential growth phase.
# 3. Plates were incubated for 96 hours at standard incubator conditions and covered by a stainless steel gasketed lid to prevent evaporation.
# 4. Three microliters of CellTiter-Glo (Promega) were added to each well.
# 5. Plates were incubated at room temperature for 15 min with a stainless-steel lid in place.
# 6. Luminescence readings were taken using PHERAstar (BMG Labtech). […]
# [1] = measured here: PEO1 parental Z-AUC
# Potency is read from the fitted curve at half-maximal effect.
Structure (SMILES),Potency,Z-AUC [1],Z-AUC (measured here: PEO4 Z-AUC),Z-AUC
CC1(C)CC(=O)c2c(C(F)(F)F)nn(-c3ccc(C(N)=O)c(NC4CCC(O)CC4)c3)c2C1 (configuration not stated),0.219 µM (active),-1.53,-1.31,–
Cc1cc(NC(=O)Nc2ccc(N(C)C)cc2)c2cc(F)cc(F)c2n1,–,-0.66,-0.472,-0.154 (inactive)
Clc1ccc(COC(Cn2ccnc2)c2ccc(Cl)cc2Cl)c(Cl)c1 (configuration not stated),–,0.118,-0.196,-0.245 (inactive)
COc1ccc(-c2oc3c(CC=C(C)C)c(O)cc(O)c3c(=O)c2O)cc1,–,0.584,0.876,0.707 (inactive)
O[C@@H](COc1cccc2ncccc12)CN1CCN(C2c3ccccc3[C@@H]3[C@H](c4ccccc42)C3(F)F)CC1 (some centres not stated),–,-1.13,-0.777,-1.07 (inactive)
O=C(NCCCCN1CCOCC1)c1cc2ccccc2o1,–,1.22,1.23,1.41 (inactive)
O=C(O)C1=CC(O)C(O)[C@H](O)C1 (some centres not stated),–,1.52,1.23,1.17 (inactive)
NC1(C(=O)N[C@@H](CCO)c2ccc(Cl)cc2)CCN(c2ncnc3[nH]ccc23)CC1,–,0.588,0.532,-0.465 (inactive)
COc1nccc(-c2c(-c3ccc(F)cc3)ncn2C2CCNCC2)n1,–,0.981,0.889,1.19 (inactive)
NCC1CCC(C(=O)O)CC1 (configuration not stated),–,-0.68,-0.142,-0.425 (inactive)
O=C(O)CCNc1cc(N2CCc3ccccc3CC2)nc(-c2ccccn2)n1,–,0.477,0.175,0.743 (inactive)
Cc1cnc(Nc2cccc(CN3CCOCC3)c2)nc1Nc1cccc(S(=O)(=O)NC(C)(C)C)c1,–,-0.892,-1.26,-1.13 (inactive)
Cn1c(=O)c(-c2c(Cl)cccc2Cl)cc2cnc(Nc3cccc(C(=O)O)c3)nc21,–,0.413,0.693,0.595 (inactive)
CC[C@H](C=C[C@@H](C)[C@H]1CC[C@H]2[C@@H]3CC=C4C[C@@H](O)CC[C@]4(C)[C@@H]3CC[C@]12C)C(C)C,–,1.79,1.84,0.764 (inactive)
